# Data as given in the supplement of paper PMC9492666.
# Counter-ions that a name gives are not always drawn.
# Tests used:
# Conditions in all cases: 72 h
# HCC1937 [1] = assay: relative cell viability, compound alone, vs DMSO (fraction of DMSO control); higher = less growth inhibition
# MDA-MB-231 [2] = assay: as above
# HCC1937 [3] = assay: relative cell viability, compound + RSL3, vs DMSO (fraction of DMSO control); higher = less growth inhibition
# MDA-MB-231 [4] = assay: as above
# 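Throughout, for relative cell viability, compound + RSL3, vs DMSO: breast cancer cell viability read out with the CCK-8 kit after co-treatment of each compound with the ferroptosis inducer RSL3.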
# 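Throughout, for relative cell viability, compound alone, vs DMSO: viability read out with the CCK-8 kit in 96-well plates, screening a set of 303 compounds acting on lipid metabolism targets.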
SMILES,relative cell viability (HCC1937 [1]),relative cell viability (MDA-MB-231 [2]),relative cell viability (HCC1937 [3]),relative cell viability (MDA-MB-231 [4])
COc1cccc(-n2c(=O)[nH]c3cc(Cl)n(-c4ccc(-c5cccc(OC)c5O)cc4)c3c2=O)c1,0.835,0.903,–,–
NC(N)=NN=Cc1cccc(Cl)c1Cl [Raphin1],0.818,0.72,–,–
Cc1nc(Nc2cnn(C3CCNCC3)c2)nc2c1N(C)C(=O)c1cc3ccccc3cc1N2C,0.354,0.49,–,–
CC(=O)Nc1nc(C)c(S(=O)(=O)Nc2ccc(C(O)(C(F)(F)F)C(F)(F)F)cc2)s1,1.29,1.24,–,–
CCCC[S+]([O-])c1sc2nc(-c3cccs3)cc(-c3ccccc3)c2c1N (stereo not given),0.85,0.806,–,–
Cc1c(C(=O)NN2CCOCC2)nn(-c2ccc(Cl)cc2Cl)c1-c1ccc(I)cc1,0.645,0.817,–,–
CCc1c(-c2ccccc2)c(-c2ccccc2)nn1-c1ccccc1-c1cccc(OCC(=O)O)c1,1.18,0.994,–,–
Cc1c2c(=O)n(-c3ccccc3Cl)[nH]c2cc(=O)n1Cc1ccccn1,0.973,1.07,–,–
C=C1C[C@]2(O)O[C@@]3(CC2=C(C)C)[C@@H](C)CC[C@@H]13 [Isocurcumenol],0.933,0.92,–,–
COc1ccc(CN2CCC(c3ccc4nc(C(=O)N5CCN(Cc6ccc(C(F)(F)F)cc6)CC5)[nH]c4c3)CC2)cn1,0.849,0.795,–,–
Cc1nc2c([nH]1)c(=O)n(C)c(=O)n2Cc1ccco1 [Furafylline],0.721,0.924,–,–
O=C(NC1CCN(CCCCC2(C(=O)NCC(F)(F)F)c3ccccc3-c3ccccc32)CC1)c1ccccc1-c1ccc(C(F)(F)F)cc1 [Lomitapide],0.293,0.695,–,–
COc1ccc(C2(CNC(=O)c3ccc(NC(=O)c4ccco4)cc3)CCOCC2)cc1,0.84,0.873,–,–
CC(C)=CCC[C@](C)(O[C@@H]1O[C@H](CO)[C@@H](O)[C@H](O)[C@H]1O)[C@H]1CC[C@]2(C)[C@@H]1[C@H](O)C[C@@H]1[C@@]3(C)CC[C@H](O[C@@H]4O[C@H](CO)[C@@H](O)[C@H](O)[C@H]4O[C@@H]4O[C@H](CO)[C@@H](O)[C@H](O)[C@H]4O)C(C)(C)[C@@H]3CC[C@]12C [Ginsenoside Rd],0.834,0.896,–,–
C=C(C)[C@@H]1CC[C@]2(CO)CC[C@]3(C)[C@H](CC[C@@H]4[C@@]5(C)CC[C@H](O)C(C)(C)[C@@H]5CC[C@]43C)[C@@H]12 [Betulin] + COC(=O)c1ccc([C@H]2c3[nH]c4ccccc4c3C[C@H](C(=O)OC)N2C(=O)CCl)cc1 [RSL3],–,–,0.619,0.453
CC(C)=CCC[C@](C)(O)[C@H]1CC[C@]2(C)[C@@H]1[C@H](O)C[C@@H]1[C@@]3(C)CC[C@H](O)C(C)(C)[C@@H]3[C@@H](O)C[C@]12C [(20S)-Protopanaxatriol] + COC(=O)c1ccc([C@H]2c3[nH]c4ccccc4c3C[C@H](C(=O)OC)N2C(=O)CCl)cc1 [RSL3],–,–,0.762,0.672
CN1CCN(c2ccc(/C=C(\C#N)c3ccccc3Br)cc2)CC1 [DG172 (dihydrochloride)] + COC(=O)c1ccc([C@H]2c3[nH]c4ccccc4c3C[C@H](C(=O)OC)N2C(=O)CCl)cc1 [RSL3],–,–,0.373,0.61
O=C(O)c1c[nH]c2cc(Cl)c(-c3ccc(C4(O)CCC4)cc3)cc12,0.958,0.914,–,–
Cc1nc(Nc2cnn(C3CCNCC3)c2)nc2c1N(C)C(=O)c1cc3ccccc3cc1N2C + COC(=O)c1ccc([C@H]2c3[nH]c4ccccc4c3C[C@H](C(=O)OC)N2C(=O)CCl)cc1 [RSL3],–,–,0.31,0.287
O=C(O)Cn1nnc(-c2cc(N3CCC(Oc4cc(F)ccc4Br)CC3)no2)n1 + COC(=O)c1ccc([C@H]2c3[nH]c4ccccc4c3C[C@H](C(=O)OC)N2C(=O)CCl)cc1 [RSL3],–,–,0.428,0.632
